“And” between values parts separate entries of the source, which are not always exact repeats. Equal entries are not always repeated. The whole screen tested about 5,500 compounds, of which about 2,000 (36%) were called active. Another 18% or so got no clear call; they are omitted. Rule as the data show it: active = normalized growth mostly below about 0.91 (no sharp cut-off); inconclusive = no clear call, values can overlap the other calls; inactive = mostly above about 0.92. Some of the results follow.
Experiment: chemical genetic growth profiling, strain panel (AID 1159580);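 also: tested at 20 µM; growth read once vehicle control cultures reached saturation at 30 °C; 1 = growth at the plate median or of vehicle wells; lower values mean less growth of the strain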
Conditions: S. cerevisiae deletion strains, growth OD

Measured: normalized growth

COC1=CC(=O)C[C@@H](C)[C@]12Oc1c(Cl)c(OC)cc(OC)c1C2=O
inactive: locus YAL013W, strain DEP1, stronger effect = lower value 1.02 | locus YAL021C, strain ccr4, stronger effect = lower value 1.01 | locus YAL026C, strain drs2, stronger effect = lower value 0.989 | locus YAL030W, strain snc1, stronger effect = lower value 0.988 | locus YBL061C, strain skt5, stronger effect = lower value 0.972 | locus YBR009C, strain hhf1, stronger effect = lower value 0.937 | locus YBR021W, strain FUR4, stronger effect = lower value 1 | locus YBR023C, strain chs3, stronger effect = lower value 0.978 | locus YBR171W, strain sec66, stronger effect = lower value 0.961 | locus YBR229C, strain ROT2, stronger effect = lower value 0.954 | locus YBR231C, strain swc5, stronger effect = lower value 1 | locus YBR279W, strain paf1, stronger effect = lower value 0.987 | locus YCL011C, strain gbp2, stronger effect = lower value 0.963 | locus YCL016C, strain dcc1, stronger effect = lower value 0.958 | locus YCL029C, strain bik1, stronger effect = lower value 0.987 | locus YCL061C, strain MRC1, stronger effect = lower value 1 | locus YCL069W, strain vba3, stronger effect = lower value 0.979 | locus YCR088W, strain abp1, stronger effect = lower value 0.979 | locus YDL005C, strain med2, stronger effect = lower value 0.996 | locus YDL035C, strain GPR1, stronger effect = lower value 0.95 | locus YDL040C, strain nat1, stronger effect = lower value 0.995 | locus YDL074C, strain BRE1, stronger effect = lower value 1.02 | locus YDL101C, strain DUN1, stronger effect = lower value 1 | locus YDL134C, strain PPH21, stronger effect = lower value 0.97 | locus YDL185W, strain tfp1, stronger effect = lower value 0.972 | locus YDL192W, strain arf1, stronger effect = lower value 0.988 | locus YDR001C, strain nth1, stronger effect = lower value 0.982 | locus YDR069C, strain doa4, stronger effect = lower value 0.991 | locus YDR101C, strain arx1, stronger effect = lower value 0.992 | locus YDR137W, strain rgp1, stronger effect = lower value 0.954 | locus YDR150W, strain NUM1, stronger effect = lower value 0.996 | locus YDR159W, strain sac3, stronger effect = lower value 1.02 | locus YDR162C, strain NBP2, stronger effect = lower value 0.932 | locus YDR195W, strain ref2 1.03 | locus YDR297W, strain sur2, stronger effect = lower value 1 | locus YDR318W, strain mcm21, stronger effect = lower value 0.988 | locus YDR334W, strain swr1, stronger effect = lower value 0.993 | locus YDR335W, strain msn5, stronger effect = lower value 0.986 | locus YDR388W, stronger effect = lower value 1 | locus YDR392W, strain spt3, stronger effect = lower value 0.907 | locus YDR502C, strain sam2, stronger effect = lower value 0.999 | locus YEL003W, strain gim4, stronger effect = lower value 0.986 | locus YEL037C, strain rad23, stronger effect = lower value 0.984 | locus YEL061C, strain CIN8 (second series), stronger effect = lower value 0.977 | locus YEL061C, strain CIN8, stronger effect = lower value 0.996 | locus YER015W, strain faa2, stronger effect = lower value 0.971 | locus YER016W, strain bim1, stronger effect = lower value 0.971 | locus YER110C, stronger effect = lower value 0.989 | locus YER111C, strain swi4, stronger effect = lower value 0.979 | locus YER155C, strain BEM2 (second series), stronger effect = lower value 1.01 | locus YER155C, strain BEM2, stronger effect = lower value 1.01 | locus YER167W, strain BCK2, stronger effect = lower value 0.981 | locus YFR010W, strain ubp6, stronger effect = lower value 0.987 | locus YGL078C, strain dbp3, stronger effect = lower value 0.987 | locus YGL086W, strain mad1, stronger effect = lower value 0.994 | locus YGL167C, strain pmr1, stronger effect = lower value 0.97 | locus YGL173C, strain kem1, stronger effect = lower value 0.984 | locus YGL227W, strain vid30, stronger effect = lower value 0.978 | locus YGL240W, strain doc1, stronger effect = lower value 1.01 | locus YGL248W, strain PDE1, stronger effect = lower value 1.01 | locus YGL253W, strain hxk2, stronger effect = lower value 0.994 | locus YGR078C, strain PAC10, stronger effect = lower value 1.01 | locus YGR135W, strain pre9, stronger effect = lower value 1.01 | locus YGR229C, strain SMI1, stronger effect = lower value 0.978 | locus YGR252W, strain gcn5, stronger effect = lower value 0.992 | locus YHR013C, strain ard1, stronger effect = lower value 0.975 | locus YHR027C, strain rpn1, stronger effect = lower value 0.975 | locus YHR030C, strain SLT2, stronger effect = lower value 0.988 and 1.01 | locus YHR079C, strain IRE1 (second series), stronger effect = lower value 0.995 | locus YHR079C, strain IRE1, stronger effect = lower value 1.01 | locus YHR094C, strain hxt1, stronger effect = lower value 0.988 | locus YHR129C, strain ARP1, stronger effect = lower value 0.996 | locus YHR142W, strain chs7, stronger effect = lower value 0.934 | locus YHR200W, strain rpn10, stronger effect = lower value 0.983 | locus YIL066C, strain RNR3, stronger effect = lower value 0.937 | locus YIL073C, strain SPO22, stronger effect = lower value 0.997 | locus YIL125W, strain kgd1, stronger effect = lower value 0.986 | locus YIR030C, strain dcg1, stronger effect = lower value 1.01 | locus YJL092W, strain hpr5, stronger effect = lower value 0.987 | locus YJL095W, strain BCK1 (second series), stronger effect = lower value 0.977 | locus YJL095W, strain BCK1, stronger effect = lower value 1.06 and 1.01 | locus YJL115W, strain asf1, stronger effect = lower value 0.981 | locus YJL129C, strain trk1, stronger effect = lower value 0.964 | locus YJL134W, strain LCB3, stronger effect = lower value 0.987 | locus YJL154C, strain vps35, stronger effect = lower value 0.983 | locus YJL164C, strain tpk1, stronger effect = lower value 0.964 | locus YJL166W, strain qcr8, stronger effect = lower value 1 | locus YJL168C, strain set2, stronger effect = lower value 0.989 | locus YJL187C, strain SWE1 (second series), stronger effect = lower value 1.03 | locus YJL187C, strain SWE1, stronger effect = lower value 0.983 | locus YJR043C, strain POL32, stronger effect = lower value 0.964 | locus YJR066W, strain TOR1, stronger effect = lower value 0.969

From PubChem BioAssay AID1159580 (chemical genetic matrix, 2015)
